Experimental data reported in the supplement of paper PMC9446081.
The campaign covered roughly 39,000 compounds. About 220 (0.56%) showed activity. The sample as a whole holds a higher share of actives than the screen did. Unmarked numbers belong to inactive results.

System: Escherichia coli K-12 BW25113
Test: relative growth (OD600 normalised to plate interquartile mean) (fraction); higher = less growth inhibition, active = 0.2 or less
Conditions: 50 µM; LB; incubation time: overnight (16-24 h)
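Also: Wild-type cells incubated without shaking, value is the mean of two biological replicates.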

SMILES | relative growth
Cn1cc(CN2CCC(C(=O)N[C@@H](c3ccc(F)cc3)c3ccc4ccccc4n3)CC2)c2ccccc21 | 0.963
CC1=C(C(=O)O)N2C(=O)[C@@H](NC(=O)[C@H](N)c3ccccc3)[C@H]2SC1 | 1.03
O=c1[nH]c(=O)n(C2CC(O)C(CO)O2)cc1I (stereo unspecified) | 1.06
NCc1ccccc1CC(=O)NC1C(=O)N2C(C(=O)O)=C(CSc3nnnn3CC(=O)O)CSC12 (stereo unspecified) | 0.0453 (active)
C[C@@H]1CN([C@H](C)CO)C(=O)c2cc(NC(=O)Cn3cnnn3)ccc2O[C@@H]1CN(C)Cc1ccncc1 | 1.01
COC1(NC(=O)CSCC#N)C(=O)N2C(C(=O)[O-])=C(CSc3nnnn3C)CSC21.[Na+] (stereo unspecified) | 0.0458 (active)
C[C@@H]1CN([C@@H](C)CO)C(=O)Cc2cc(NC(=O)Nc3ccccc3)ccc2O[C@@H]1CN(C)Cc1ccc(Oc2ccccc2)cc1 | 0.967
C[C@H]1CN([C@@H](C)CO)C(=O)c2cc(NS(=O)(=O)c3cccs3)ccc2O[C@@H]1CN(C)Cc1ccc(Cl)c(Cl)c1 | 0.995
COCC(=O)Nc1ccc2c(c1)C(=O)N(C)C[C@@H](OC)[C@H](C)CN(Cc1ccccc1C(=O)O)[C@H](C)CO2 | 1.02
O=C([O-])C1=C(CSc2nnnn2CS(=O)(=O)[O-])CSC2C(NC(=O)C(O)c3ccccc3)C(=O)N12.[Na+].[Na+] (stereo unspecified) | 0.044 (active)
COc1ccc(S(=O)(=O)Nc2cccc3c2O[C@@H](CN(C)S(=O)(=O)c2ccc(OC)cc2)[C@H](C)CN([C@@H](C)CO)C3=O)cc1 | 1.01
Cc1ccc(S(=O)(=O)N(C)C[C@@H]2Oc3c(NS(=O)(=O)c4ccc(F)cc4)cccc3C(=O)N([C@H](C)CO)C[C@@H]2C)cc1 | 1.01
OC[C@@H]1CN(CCN2CCOCC2)C[C@H](n2cnc3c(NC4CCC4)ncnc32)O1 | 0.936
Cc1cn([C@H]2C[C@@H](NC(=O)C(C)(C)C)[C@@H](CO)O2)c(=O)[nH]c1=O | 1.02
C[C@H](CO)N1C[C@H](C)[C@@H](CN(C)Cc2cccc(F)c2)Oc2cc(C#CC3CC3)ccc2S1(=O)=O | 1.04
Cc1ccc(S(=O)(=O)N(C)C[C@H]2Oc3ccc(NS(=O)(=O)c4ccccc4)cc3CC(=O)N([C@@H](C)CO)C[C@H]2C)cc1 | 0.993
Cc1ccc(S(=O)(=O)N(C)C[C@@H]2OCCCC[C@H](C)Oc3ccc(NC(=O)Nc4ccc(F)cc4)cc3C(=O)N([C@H](C)CO)C[C@H]2C)cc1 | 0.983
Oc1ccc(Cl)c2cccnc12 | 0.0534 (active)
C[N+]1(C)C2CCC1CC(OC(=O)C(O)c1ccccc1)C2.[Br-] (stereo unspecified) | 0.924
CN(C)CCOC(c1ccccc1)c1ccccc1.Cn1c(=O)c2[nH]c(Cl)nc2n(C)c1=O | 0.0491 (active)
CCOC(=O)c1c[nH]c(CC(C)=O)nc1=O | 0.999

SMILES | relative growth
CN(C)CCCNC(=O)C[C@@H]1CC[C@@H]2[C@@H](COc3ccc(NC(=O)c4cccc(F)c4)cc3C(=O)N2C)O1 | 0.965
CCCCNc1ccccc1 | 0.996
Cc1noc(C)c1NC(=O)N(C)C[C@H]1OCCCC[C@H](C)Oc2ccc(NC(=O)c3ccccc3)cc2C(=O)N([C@@H](C)CO)C[C@H]1C | 0.98
Cc1nnc(SCC2=C(C(=O)O)N3C(=O)[C@@H](NC(=O)Cn4cnnn4)[C@H]3SC2)s1 | 0.0386 (active)
O=C(Oc1ccc(Cl)cc1)c1sc2ccccc2c1Cl | 1.05
CN[C@H]1CC[C@@H](c2ccc(Cl)c(Cl)c2)c2ccccc21 | 0.868
C[C@@H]1CN([C@H](C)CO)C(=O)c2cc(NC(=O)C3CCCCC3)ccc2O[C@@H](C)CCCCO[C@@H]1CN(C)S(=O)(=O)c1cccs1 | 0.933
Cc1noc(C)c1NC(=O)Nc1ccc2c(c1)CC(=O)N([C@@H](C)CO)C[C@H](C)[C@H](CN(C)S(=O)(=O)c1ccccc1)O2 | 0.971
NC[C@H]1O[C@H](O[C@H]2[C@@H](O[C@@H]3O[C@H](CO)[C@@H](O)[C@H]3O)[C@@H](O)[C@H](N)C[C@@H]2N)[C@H](N)[C@@H](O)[C@@H]1O | 0.981
O=C(C[C@H]1C[C@@H]2c3cc(NC(=O)Cc4ccncc4)ccc3O[C@@H]2[C@@H](CO)O1)NCCN1CCCCC1 | 0.983
COc1ccc(C2=C(NC(=O)c3ccc(OC)cc3-c3cccc(OC)c3)C(=O)c3ccccc3C2=O)cc1 | 1.01
CCc1nc2ccc(C(=O)Nc3cccc(OC)c3)cn2c1N(CC)Cc1cccc(Br)c1 | 1.01
CN(C)c1ccc(O)c2c1C[C@@H]1C[C@@H]3[C@@H](N(C)C)C(=O)C(C(N)=O)=C(O)[C@]3(O)C(=O)[C@H]1C2=O | 0.0589 (active)
COC1C(OC(N)=O)C(O)C(Oc2ccc3c([O-])c(NC(=O)c4ccc(O)c(CC=C(C)C)c4)c(=O)oc3c2C)OC1(C)C.[Na+] (stereo unspecified) | 0.701
CC(C)NC(=O)Nc1ccc2c(c1)C(=O)N([C@H](C)CO)C[C@H](C)[C@@H](CN(C)C(=O)C1CCCCC1)OCCCC[C@@H](C)O2 | 0.984
C[C@@H]1CN([C@@H](C)CO)C(=O)c2cc(-c3ccc(F)cc3)cnc2O[C@@H]1CN(C)C(=O)Cc1ccccn1 | 0.977
CCc1c(C)[nH]c(=S)c(C#N)c1C | 1.01
CO[C@@]1(NC(=O)[C@@H](C(=O)O)c2ccc(O)cc2)C(=O)N2C(C(=O)O)=C(CSc3nnnn3C)CO[C@@H]21 | 0.983
O=C(C[C@@H]1C[C@H]2c3cc(NC(=O)Nc4ccc(C(F)(F)F)cc4)ccc3O[C@H]2[C@H](CO)O1)NCc1ccc(Cl)cc1 | 0.984
O=C(CN1CCOCC1)NCC[C@H]1CC[C@@H](NC(=O)Nc2ccccc2)[C@@H](CO)O1 | 1.01
CO/N=C(\C(=O)N[C@@H]1C(=O)N2C(C(=O)O[C@@H](C)OC(C)=O)=C(COC(N)=O)CS[C@H]12)c1ccco1 | 1.01

SMILES | relative growth
C[C@H]1CN([C@@H](C)CO)C(=O)Cc2cc(NC(=O)Nc3ccc(C(F)(F)F)cc3)ccc2O[C@@H]1CN(C)C(=O)Nc1ccc(F)cc1 | 1.01
C[C@@H]1CN([C@H](C)CO)C(=O)c2cccc(NS(=O)(=O)c3ccc(F)cc3)c2O[C@@H]1CN(C)S(=O)(=O)c1cn(C)cn1 | 0.99
CC[C@H](C)[C@H](N)C1=N[C@H](C(=O)N[C@@H](CC(C)C)C(=O)N[C@@H]2CCC(=O)[O][Zn][O]C(=O)C[C@H]3NC(=O)[C@H](Cc4c[nH]cn4)NC(=O)[C@@H](Cc4ccccc4)NC(=O)[C@H]([C@@H](C)CC)NC(=O)[C@@H](CCCN)NC(=O)[C@H](CCCCNC(=O)[C@H](CC(N)=O)NC3=O)NC(=O)[C@H]([C@@H](C)CC)NC2=O)CS1 | 0.696
CCCCCCO[C@@H](C)c1cccc(-c2csc(NC(=O)c3cc(Cl)c(/C=C(\C)C(=O)O)c(Cl)c3)n2)c1OC | 0.777
NCCCC[C@@H](N)C(=O)N[C@@H](Cc1c[nH]c2ccccc12)C(=O)N[C@@H](CCCCN)C(=O)O | 0.994
CCC(=O)Nc1cnc(OC)nc1OC | 1.01
CO/N=C(\C(=O)N[C@@H]1C(=O)N2C(C(=O)O)=C(CSc3nnnn3C)CS[C@H]12)c1csc(N)n1 | 0.0456 (active)
COC1C=COC2(C)Oc3c(C)c(O)c4c(O)c(c(C=NN5CCN(C)CC5)c(O)c4c3C2=O)NC(=O)C(C)=CC=CC(C)C(O)C(C)C(O)C(C)C(OC(C)=O)C1C (stereo unspecified) | 0.0777 (active)
Cc1cc(O)c(C(=O)NC(C(=O)NC2C(=O)N3C(C(=O)O)=C(CSc4nnnn4C)CSC23)c2ccc(O)cc2)cn1 (stereo unspecified) | 0.0416 (active)
CCNC(=O)[C@@H]1[C@@H](CO)[C@@H]2Cn3c(ccc(-c4cccc(C(=O)N(C)C)c4)c3=O)[C@H]1N2 | 1.02
CN(C)[C@@H]1C(=O)[C@@H](C(=O)NCNCCCC[C@H](N)C(=O)O)C(=O)[C@@]2(O)C(=O)[C@@H]3C(=O)c4c(O)cccc4[C@@](C)(O)[C@H]3C[C@@H]12 | 0.977
Cc1c(-c2ccccc2)n(C[C@@H](O)CN)c2ccccc12 | 0.892
CC(C)NC(=O)Nc1ccc2c(c1)C(=O)N([C@H](C)CO)C[C@@H](C)[C@H](CN(C)S(=O)(=O)c1ccc(Cl)cc1)O2 | 1.03
CN1CCN(c2c(F)cc3c(=O)c(C(=O)O)cn4c3c2OCN4C)CC1 | 0.0475 (active)
C=C1c2cccc(O)c2C(=O)C2=C(O)[C@]3(O)C(O)=C(C(N)=O)C(=O)[C@@H](N(C)C)[C@@H]3[C@@H](O)[C@H]12 | 0.225
COc1c(N2CC3CCCNC3C2)c(F)cc2c(=O)c(C(=O)O)cn(C3CC3)c12.Cl (stereo unspecified) | 0.0459 (active)
C[C@@H]1CCCCO[C@H](CN(C)S(=O)(=O)c2cn(C)cn2)[C@H](C)CN([C@H](C)CO)C(=O)c2cc(NS(C)(=O)=O)ccc2O1 | 1.02
C[C@H]1CN([C@@H](C)CO)C(=O)Cc2cc(NC(=O)CCN3CCOCC3)ccc2O[C@@H]1CN(C)S(=O)(=O)c1cn(C)cn1 | 1.03
CC1CCc2c(N3CCC(O)CC3)c(F)cc3c(=O)c(C(=O)O)cn1c23 (stereo unspecified) | 0.0484 (active)
